According to PubChem BioAssay (EPA / NIEHS):
Results filed as inconclusive are left out. The source made the active and inactive calls. How the source made its calls, unless noted: active means hit-call score of the fitted dose curve at least 0.9, where 1 is the maximum; inconclusive means response in the unintended direction; inactive means score below 0.9.

What was measured:
[1] = target: Estrogen receptor (Homo sapiens) (UniProt P03372); test: ATG_ERa_TRANS: Attagene TRANS-FACTORIAL HepG2 Assay for human Estrogen Receptor alpha (ERa) (AID 2282970); conditions: HepG2 Attagene TRANS ERa GAL4 reporter, mRNA
In short: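 Transactivation via ERa-Gal4 chimera in HepG2; 24 hour incubation; reporter mRNA detected by fluorescence RT-PCR and capillary electrophoresis.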

[2] = target: Glucocorticoid receptor (Homo sapiens) (UniProt P04150); test: ATG_GR_TRANS: Attagene TRANS-FACTORIAL HepG2 Assay for human Glucocorticoid Receptor (GR) (AID 2282978); conditions: HepG2 Attagene TRANS GR reporter, mRNA transcription;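 further: activators score as hits since higher reporter transcript over DMSO is fitted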
In short: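 In this trans-factorial format, exogenous NR-GAL4 chimeric proteins in transfected HepG2 cells regulate GAL4-UAS reporter transcription. After 24 h treatment, reporter mRNA induction relative to DMSO is read by RT-PCR and capillary electrophoresis.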

[3] = target: Oxysterols receptor LXR-alpha (Homo sapiens) (UniProt Q13133); test: ATG_LXRa_TRANS: Attagene TRANS-FACTORIAL HepG2 Assay for human Liver X Receptor alpha (LXRa) (AID 2282980); conditions: HepG2 Attagene TRANS reporter, LXRa transactivation
In short: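 Transient HepG2 transfectants, 24 h dosing, RT-PCR/CE mRNA reporter quantitation; gain-of-signal vs DMSO.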

[4] = target: Oxysterols receptor LXR-beta (Homo sapiens) (UniProt P55055); test: ATG_LXRb_TRANS: Attagene TRANS-FACTORIAL HepG2 Assay for human Liver X Receptor beta (LXRb) (AID 2282981); conditions: HepG2 Attagene TRANS GAL4-LXRb reporter, mRNA
In short: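 Transient transfection HepG2 (multiplexed RTUs, GAL4-UAS); NR-Gal4 chimera; 24 h exposure; RNA → RT-PCR → 6-FAM primer extension → HpaI → CE; increase vs DMSO.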

[5] = ATG_M_06_TRANS: Attagene TRANS-FACTORIAL HepG2 Assay for M06 Transcription Factor (Internal Marker) (AID 2282983); conditions: HepG2 Attagene TRANS M06 internal marker reporter;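 further: reporter transcript level by RT-PCR then capillary electrophoresis fluorescence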
In short: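 Measured by capillary electrophoresis of fluorescently labelled RT-PCR products, this endpoint reflects reporter mRNA in HepG2 cells harbouring exogenous NR-GAL4 reporter constructs after 24 h exposure, with DMSO as baseline.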

[6] = target: Transcriptional activator Myb (Homo sapiens) (UniProt P10242); test: ATG_Myb_CIS: Attagene CIS-FACTORIAL HepG2 Assay for human Myeloblastosis (Myb) Proto-Oncogene Transcription Factor (AID 2282986; active means hit-call score of the fitted dose curve at least 0.9, where 1 is the maximum; inactive means score below 0.9); conditions: HepG2 Attagene CIS-FACTORIAL Myb reporter transcription; actives raise or lower the signal
In short: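 Steps: transfect HepG2 with cis-regulated reporter units; dose with chemical for 24 h; isolate RNA, reverse-transcribe, PCR-amplify and FAM-label reporter sequences; digest with HpaI; resolve by capillary electrophoresis. Activity fitted in both directions relative to DMSO.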

[7] = target: Myc proto-oncogene protein (Homo sapiens) (UniProt P01106); test: ATG_Myc_CIS: Attagene CIS-FACTORIAL HepG2 Assay for human Myelocytomatosis (Myc) Proto-Oncogene Transcription Factor (AID 2282990; active means hit-call score of the fitted dose curve at least 0.9, where 1 is the maximum; inactive means score below 0.9); conditions: HepG2, Attagene cis-reporter transcription factor activity; actives raise or lower the signal
In short: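 HepG2, transient MRTU transfection (cis promoters, endogenous TFs); 24 h dosing; TriZol RNA → oligo(dT) RT → PCR → 6-FAM primer extension → HpaI cut → CE. Bidirectional fit vs DMSO.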

[8] = target: Steroid hormone receptor ERR1 (Homo sapiens) (UniProt P11474); test: ATG_ERRa_TRANS: Attagene TRANS-FACTORIAL HepG2 Assay for human Estrogen-Related Receptor alpha (ERRa) (AID 2282971); conditions: HepG2 Attagene TRANS reporter, ERRa transactivation
In short: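 HepG2 cells were transiently transfected with multiple GAL4-UAS reporter units, then dosed with compound for 24 h. Total RNA was reverse-transcribed, reporter cDNA PCR-amplified and fluorescently labelled, and fragments resolved by capillary electrophoresis; induction was compared with DMSO.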

[9] = target: X-box-binding protein 1 (Homo sapiens) (UniProt P17861); test: ATG_Xbp1_CIS: Attagene CIS-FACTORIAL HepG2 Assay for human X-box Binding Protein 1 (XBP1) (AID 2282972; active means hit-call score of the fitted dose curve at least 0.9, where 1 is the maximum; inactive means score below 0.9); conditions: HepG2 XBP1 cis-element reporter, Attagene multiplex; actives raise or lower the signal
In short: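 HepG2, transient MRTU transfection (cis-promoter driven), 24 h compound exposure. Total RNA → oligo(dT) RT → PCR → 6-FAM labeling → HpaI cut → CE. Bidirectional fit vs DMSO.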

[10] = ATG_GAL4_TRANS: Attagene TRANS-FACTORIAL HepG2 Assay for GAL4 (Internal Marker) (AID 2282976); conditions: HepG2 Attagene TRANS GAL4 internal marker reporter
In short: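 Fluorescence from capillary electrophoresis of labelled RT-PCR products quantifies reporter mRNA induction after 24 h dosing of HepG2 cells carrying transfected GAL4-UAS reporter transcription units. Vehicle DMSO serves as baseline.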

[11] = target: Estrogen-related receptor gamma (Homo sapiens) (UniProt P62508); test: ATG_ERRg_TRANS: Attagene TRANS-FACTORIAL HepG2 Assay for human Estrogen-Related Receptor gamma (ERRg) (AID 2282977); conditions: HepG2 Attagene TRANS reporter, ERRg transactivation;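 further: hits increase reporter signal over DMSO so potencies reflect activators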
In short: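 HepG2 cells transiently transfected with multiplexed GAL4-UAS reporter units driven by chimeric NR-Gal4 proteins; 24 h exposure. Reporter mRNA quantified by RT-PCR, fluorescent labelling, HpaI digestion and capillary electrophoresis; gain of signal vs DMSO.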

[12] = target: Bile acid receptor (Homo sapiens) (UniProt Q96RI1); test: ATG_FXR_TRANS: Attagene TRANS-FACTORIAL HepG2 Assay for Farnesoid X Receptor (FXR) (AID 2282979); conditions: HepG2 Attagene TRANS FXR-GAL4 reporter transcription;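 further: hits raise reporter mRNA above DMSO so AC50 marks FXR activation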
In short: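 Chimeric FXR-GAL4 activity in transiently transfected human HepG2 liver cells is scored as induction of reporter mRNA after 24 h of dosing. Detection uses RT-PCR with fluorescent labelling and capillary electrophoresis, with DMSO serving as baseline.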

[13] = target: Hepatocyte nuclear factor 4-alpha (Homo sapiens) (UniProt P41235); test: ATG_HNF4a_TRANS: Attagene TRANS-FACTORIAL HepG2 Assay for human Hepatocyte Nuclear Factor 4 alpha (HNF4a) (AID 2282982); conditions: HepG2 HNF4a transactivation reporter, mRNA readout
In short: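 Readout is fluorescent reporter-transcript fragments resolved by capillary electrophoresis after RT-PCR from HepG2 cells dosed for 24 h. Cells carried transfected GAL4-UAS reporter constructs measuring exogenous NR-GAL4 chimera activity; DMSO served as baseline.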

[14] = ATG_M_32_TRANS: Attagene TRANS-FACTORIAL HepG2 Assay for M32 Transcription Factor (Internal Marker) (AID 2282984); conditions: HepG2 Attagene TRANS M32 internal marker reporter
In short: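 Measures reporter mRNA induction in human HepG2 liver cells after 24 h chemical treatment. Transcripts from transiently transfected GAL4-UAS reporter units are amplified, fluorescently labelled and sized by capillary electrophoresis; gain of signal relative to DMSO.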

[15] = target: Nuclear receptor subfamily 4 group A member 2 (Homo sapiens) (UniProt P43354); test: ATG_NURR1_TRANS: Attagene TRANS-FACTORIAL HepG2 Assay for human Nuclear Receptor Related Protein 1 (NURR1) (AID 2282985); conditions: HepG2 Attagene TRANS reporter, mRNA readout
In short: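 Transient transfection of HepG2, human liver cells, with multiple GAL4-UAS reporter transcription units. Cells dosed 24 h, RNA isolated, reverse-transcribed, PCR-amplified, FAM-labelled, HpaI-digested, sized by capillary electrophoresis. DMSO served as negative control.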

[16] = target: Nuclear respiratory factor 1 (Homo sapiens) (UniProt Q16656); test: ATG_NRF1_CIS: Attagene CIS-FACTORIAL HepG2 Assay for human Nuclear Respiratory Factor 1 (NRF1) Orphan Gene (AID 2282987; active means hit-call score of the fitted dose curve at least 0.9, where 1 is the maximum; inactive means score below 0.9); conditions: HepG2 NRF1 cis-element reporter, Attagene multiplex; actives raise or lower the signal
In short: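 Fluorescence intensity of labelled reporter cDNA fragments, resolved by capillary electrophoresis, served as readout for NRF1 cis-element activity. Transiently transfected HepG2 cells were dosed for 24 hours; activity in either direction was fitted against DMSO negative control.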

[17] = ATG_M_19_TRANS: Attagene TRANS-FACTORIAL HepG2 Assay for M19 Transcription Factor (Internal Marker) (AID 2282974); conditions: HepG2 Attagene TRANS-FACTORIAL M19 internal marker reporter
In short: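 Cells: human HepG2, transiently transfected with multiplexed reporter transcription units. Exposure: 24 h. Detection: RT-PCR of reporter mRNA with capillary electrophoresis. Analysis: gain-of-signal vs DMSO.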

[18] = ATG_NFI_CIS: Attagene CIS-FACTORIAL HepG2 Assay for human Nuclear Factor I (NFI) (AID 2282989; active means hit-call score of the fitted dose curve at least 0.9, where 1 is the maximum; inactive means score below 0.9); conditions: HepG2 cis-regulatory reporter, NFI response element transcription; actives raise or lower the signal
In short: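 Read-out: reporter mRNA via RT-PCR plus capillary electrophoresis with fluorescence detection. Transiently transfected HepG2 (endogenous TF activity on cis promoters), 24 h compound exposure; gain or loss of signal fitted against DMSO.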

Measured: AC50

Transcriptional activator Myb (Homo sapiens), sequence (P10242 whole entry, looked up): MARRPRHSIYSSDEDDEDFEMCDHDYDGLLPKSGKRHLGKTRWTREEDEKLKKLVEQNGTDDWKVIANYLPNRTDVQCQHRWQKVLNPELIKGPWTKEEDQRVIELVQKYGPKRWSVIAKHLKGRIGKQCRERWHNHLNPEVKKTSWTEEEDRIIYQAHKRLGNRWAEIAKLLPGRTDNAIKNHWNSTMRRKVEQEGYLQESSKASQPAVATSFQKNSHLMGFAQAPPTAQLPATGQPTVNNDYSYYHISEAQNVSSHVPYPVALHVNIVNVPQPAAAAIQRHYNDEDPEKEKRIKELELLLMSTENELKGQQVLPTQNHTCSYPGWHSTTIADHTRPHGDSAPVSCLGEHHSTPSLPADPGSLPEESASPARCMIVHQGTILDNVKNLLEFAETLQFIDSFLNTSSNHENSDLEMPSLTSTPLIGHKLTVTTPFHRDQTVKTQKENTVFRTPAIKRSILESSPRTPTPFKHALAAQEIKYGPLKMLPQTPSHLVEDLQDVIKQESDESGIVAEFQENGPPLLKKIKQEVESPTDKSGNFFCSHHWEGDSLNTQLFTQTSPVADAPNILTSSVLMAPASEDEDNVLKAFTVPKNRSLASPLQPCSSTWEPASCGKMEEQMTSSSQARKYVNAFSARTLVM
Nuclear respiratory factor 1 (Homo sapiens), sequence (Q16656 whole entry, looked up, the tested form may be a part): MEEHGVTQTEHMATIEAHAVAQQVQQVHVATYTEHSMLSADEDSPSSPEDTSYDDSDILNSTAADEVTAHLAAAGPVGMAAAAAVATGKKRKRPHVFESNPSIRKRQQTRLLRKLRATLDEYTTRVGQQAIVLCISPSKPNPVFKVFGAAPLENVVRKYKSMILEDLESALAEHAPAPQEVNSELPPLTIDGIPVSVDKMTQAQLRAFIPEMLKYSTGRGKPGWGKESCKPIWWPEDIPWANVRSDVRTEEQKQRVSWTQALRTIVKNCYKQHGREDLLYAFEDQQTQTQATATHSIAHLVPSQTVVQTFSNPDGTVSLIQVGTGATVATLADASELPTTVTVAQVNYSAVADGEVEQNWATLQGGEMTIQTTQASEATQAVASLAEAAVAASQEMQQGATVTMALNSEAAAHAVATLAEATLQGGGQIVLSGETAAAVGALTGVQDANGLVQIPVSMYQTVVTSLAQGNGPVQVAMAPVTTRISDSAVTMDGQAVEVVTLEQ
Myc proto-oncogene protein (Homo sapiens), sequence (P01106 whole entry, looked up): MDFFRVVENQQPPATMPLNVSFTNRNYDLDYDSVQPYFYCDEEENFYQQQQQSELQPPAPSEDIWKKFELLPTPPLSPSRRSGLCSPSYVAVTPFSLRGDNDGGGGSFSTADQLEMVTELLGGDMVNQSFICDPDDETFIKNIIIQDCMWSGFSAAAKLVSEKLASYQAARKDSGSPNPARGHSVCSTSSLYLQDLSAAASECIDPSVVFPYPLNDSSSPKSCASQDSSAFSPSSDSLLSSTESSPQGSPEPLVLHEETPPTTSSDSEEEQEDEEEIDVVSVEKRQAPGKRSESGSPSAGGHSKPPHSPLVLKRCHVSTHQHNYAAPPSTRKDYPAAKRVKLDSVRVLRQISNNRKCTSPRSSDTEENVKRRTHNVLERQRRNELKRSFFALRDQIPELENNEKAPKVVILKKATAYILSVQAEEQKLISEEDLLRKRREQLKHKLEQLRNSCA
Hepatocyte nuclear factor 4-alpha (Homo sapiens), sequence (P41235 whole entry, looked up, the tested form may be a part): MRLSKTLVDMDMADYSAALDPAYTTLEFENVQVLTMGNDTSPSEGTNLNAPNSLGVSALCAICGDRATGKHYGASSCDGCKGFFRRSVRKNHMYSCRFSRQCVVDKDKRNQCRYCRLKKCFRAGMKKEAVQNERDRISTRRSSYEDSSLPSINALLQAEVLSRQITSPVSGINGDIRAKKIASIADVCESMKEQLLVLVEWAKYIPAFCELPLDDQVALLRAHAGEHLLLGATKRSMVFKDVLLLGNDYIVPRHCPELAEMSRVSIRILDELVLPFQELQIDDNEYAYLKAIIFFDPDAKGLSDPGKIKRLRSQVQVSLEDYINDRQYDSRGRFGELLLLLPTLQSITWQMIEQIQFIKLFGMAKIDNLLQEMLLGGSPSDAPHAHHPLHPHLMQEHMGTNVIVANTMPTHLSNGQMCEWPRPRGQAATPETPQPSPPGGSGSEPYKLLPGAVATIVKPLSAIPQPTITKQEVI
X-box-binding protein 1 (Homo sapiens), sequence (P17861 whole entry, looked up): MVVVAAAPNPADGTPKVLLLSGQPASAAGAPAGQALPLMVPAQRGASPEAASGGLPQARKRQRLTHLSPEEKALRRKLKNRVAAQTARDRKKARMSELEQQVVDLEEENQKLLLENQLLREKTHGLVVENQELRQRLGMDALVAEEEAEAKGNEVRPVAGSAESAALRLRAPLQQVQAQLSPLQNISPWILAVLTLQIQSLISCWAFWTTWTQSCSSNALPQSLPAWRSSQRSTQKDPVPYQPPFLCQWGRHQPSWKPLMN
Oxysterols receptor LXR-beta (Homo sapiens), sequence (P55055 whole entry, looked up, the tested form may be a part): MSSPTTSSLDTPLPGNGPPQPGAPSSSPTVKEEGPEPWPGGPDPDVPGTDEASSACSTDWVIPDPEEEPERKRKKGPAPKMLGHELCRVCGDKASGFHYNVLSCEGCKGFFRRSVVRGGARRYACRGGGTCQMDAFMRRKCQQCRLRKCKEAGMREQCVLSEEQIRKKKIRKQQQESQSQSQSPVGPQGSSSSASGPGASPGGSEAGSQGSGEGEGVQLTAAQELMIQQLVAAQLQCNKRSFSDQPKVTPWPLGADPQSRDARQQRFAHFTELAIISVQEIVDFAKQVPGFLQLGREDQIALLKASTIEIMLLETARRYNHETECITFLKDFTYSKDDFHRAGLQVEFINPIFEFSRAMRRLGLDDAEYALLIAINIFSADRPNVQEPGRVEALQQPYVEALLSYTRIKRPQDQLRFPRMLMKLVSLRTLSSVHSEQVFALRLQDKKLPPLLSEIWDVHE
Oxysterols receptor LXR-alpha (Homo sapiens), sequence (Q13133 whole entry, looked up): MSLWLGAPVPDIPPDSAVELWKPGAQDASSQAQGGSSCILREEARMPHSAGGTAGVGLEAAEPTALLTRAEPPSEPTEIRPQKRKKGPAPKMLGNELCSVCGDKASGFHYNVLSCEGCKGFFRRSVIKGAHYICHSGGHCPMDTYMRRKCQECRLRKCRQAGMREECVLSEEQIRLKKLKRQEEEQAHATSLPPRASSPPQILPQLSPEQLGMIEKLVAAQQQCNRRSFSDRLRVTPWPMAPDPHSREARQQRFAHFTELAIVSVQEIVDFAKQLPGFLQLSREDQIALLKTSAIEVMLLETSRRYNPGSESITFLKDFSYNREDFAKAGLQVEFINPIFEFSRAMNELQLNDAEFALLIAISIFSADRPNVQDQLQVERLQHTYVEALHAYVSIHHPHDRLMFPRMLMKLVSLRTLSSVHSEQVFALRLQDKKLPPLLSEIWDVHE
Bile acid receptor (Homo sapiens), sequence (Q96RI1 whole entry, looked up, the tested form may be a part): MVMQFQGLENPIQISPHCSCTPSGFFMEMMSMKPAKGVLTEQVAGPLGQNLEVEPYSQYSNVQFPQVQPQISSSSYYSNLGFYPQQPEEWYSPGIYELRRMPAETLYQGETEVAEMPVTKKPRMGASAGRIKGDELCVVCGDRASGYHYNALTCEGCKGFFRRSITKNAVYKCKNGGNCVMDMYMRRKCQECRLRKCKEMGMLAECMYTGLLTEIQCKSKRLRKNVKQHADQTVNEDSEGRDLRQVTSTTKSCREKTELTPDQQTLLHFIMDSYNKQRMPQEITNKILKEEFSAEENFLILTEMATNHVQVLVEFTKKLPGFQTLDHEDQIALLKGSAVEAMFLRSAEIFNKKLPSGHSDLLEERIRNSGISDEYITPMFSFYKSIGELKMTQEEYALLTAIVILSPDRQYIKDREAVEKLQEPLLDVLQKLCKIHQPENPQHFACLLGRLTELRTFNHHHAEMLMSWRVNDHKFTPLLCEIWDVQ
Steroid hormone receptor ERR1 (Homo sapiens), sequence (P11474 whole entry, looked up, the tested form may be a part): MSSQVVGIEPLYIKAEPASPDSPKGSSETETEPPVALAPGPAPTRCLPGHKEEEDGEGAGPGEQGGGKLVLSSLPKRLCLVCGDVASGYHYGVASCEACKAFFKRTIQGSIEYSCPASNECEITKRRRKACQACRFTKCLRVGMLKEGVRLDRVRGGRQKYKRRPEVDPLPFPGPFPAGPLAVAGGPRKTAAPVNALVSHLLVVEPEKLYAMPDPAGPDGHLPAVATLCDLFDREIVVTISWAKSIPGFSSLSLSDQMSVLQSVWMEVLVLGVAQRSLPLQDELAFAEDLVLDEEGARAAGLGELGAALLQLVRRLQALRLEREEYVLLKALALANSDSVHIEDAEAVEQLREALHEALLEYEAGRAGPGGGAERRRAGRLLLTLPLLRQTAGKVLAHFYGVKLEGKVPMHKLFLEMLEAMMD
Estrogen receptor (Homo sapiens), sequence (P03372 whole entry, looked up, the tested form may be a part): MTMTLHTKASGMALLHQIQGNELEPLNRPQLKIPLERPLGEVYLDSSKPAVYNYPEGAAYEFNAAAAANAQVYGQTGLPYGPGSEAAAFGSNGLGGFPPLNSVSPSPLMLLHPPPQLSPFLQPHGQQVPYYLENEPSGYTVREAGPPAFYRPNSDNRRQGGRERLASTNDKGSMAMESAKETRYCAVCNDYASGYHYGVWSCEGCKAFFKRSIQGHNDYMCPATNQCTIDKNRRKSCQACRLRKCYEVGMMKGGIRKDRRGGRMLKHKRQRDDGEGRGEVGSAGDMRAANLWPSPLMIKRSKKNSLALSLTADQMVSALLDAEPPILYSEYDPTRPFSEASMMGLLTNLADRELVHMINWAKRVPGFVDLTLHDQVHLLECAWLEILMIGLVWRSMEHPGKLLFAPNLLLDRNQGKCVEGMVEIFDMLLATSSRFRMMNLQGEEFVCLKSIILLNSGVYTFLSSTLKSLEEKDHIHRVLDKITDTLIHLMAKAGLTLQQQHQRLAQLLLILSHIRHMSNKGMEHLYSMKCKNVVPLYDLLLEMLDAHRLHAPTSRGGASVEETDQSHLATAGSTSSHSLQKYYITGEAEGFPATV

CN(C)CCOC(c1ccccc1)c1ccccc1
inactive: [1] | [2] | [3] | [4] | [5] | [6] | [7]

CCOC(=O)CN[C@@H](C(=O)N1CC[C@H]1C(=O)NCc1ccc(/C(N)=N/O)cc1)C1CCCCC1
active: [15] 3.99 µM
inactive: [8] | [9] | [10] | [11] | [2] | [12] | [4] | [13] | [5] | [14] | [6] | [16] | [7]

Brc1ccc(Oc2ccc(Br)cc2Br)cc1
inactive: [8] | [17] | [3] | [4] | [5] | [15] | [6] | [16] | [18] | [7]

CCCCCCCCCC=CCC1CC(=O)OC1=O (stereo unspecified)
inactive: [1] | [9] | [5] | [6] | [16] | [18] | [7]

COC(=O)C(F)(F)C(F)(F)C(F)(F)F
inactive: [1] | [10] | [2] | [4] | [5] | [14] | [15] | [6] | [16] | [18] | [7]

O=C(NCc1ncc(C(F)(F)F)cc1Cl)c1c(Cl)cccc1Cl
inactive: [1] | [2] | [12] | [3] | [13] | [5] | [14] | [6] | [16] | [7]

C[C@]12CC[C@@H]3c4ccc(O)cc4CC[C@H]3[C@@H]1CC[C@@H]2OC(=O)CCC1CCCC1
active: [1] 0.0823 µM | [18] 100 µM
inactive: [9] | [2] | [3] | [4] | [5] | [6] | [16] | [7]

Cc1cc(C(=C2C=CC(=Nc3ccc(S(=O)(=O)O)cc3)C=C2)c2ccc(Nc3ccc(S(=O)(=O)O)cc3)cc2)cc(S(=O)(=O)O)c1N
inactive: [8] | [9] | [2] | [3] | [4] | [13] | [5] | [14] | [6] | [16] | [18] | [7]

CC(=O)CC(C)C
inactive: [8] | [17] | [10] | [3] | [4] | [13] | [5] | [6] | [16] | [18] | [7]

O=C1OC(=O)C(F)(F)C1(F)F
inactive: [8] | [9] | [17] | [10] | [2] | [12] | [3] | [4] | [5] | [14] | [16] | [18] | [7]

CCC(C)c1nccnc1OC (stereo unspecified)
inactive: [8] | [9] | [17] | [10] | [2] | [3] | [4] | [14] | [16] | [7]

COC(=O)CC(C(C)=O)C(=O)OC (stereo unspecified)
inactive: [1] | [9] | [13] | [5] | [16] | [18] | [7]

CCCCCCCCCCCCCC[n+]1ccccc1
inactive: [8] | [9] | [17] | [2] | [3] | [6] | [16] | [18] | [7]
active: [11] 189 µM | [4] 53.6 µM | [13] 100 µM | [14] 47 µM | [15] 9.84 µM

O=S(=O)(c1ccc(OCc2ccccc2)cc1)c1ccccc1O
active: [15] 49.9 µM | [6] 33.4 µM
inactive: [1] | [2] | [5] | [14] | [16] | [7]

COCC1CCC(CO)CC1 (stereo unspecified)
inactive: [1] | [9] | [3] | [4] | [5] | [6] | [16] | [18] | [7]

CCCCCCCC(OC)OC
inactive: [1] | [9] | [2] | [5] | [15] | [16] | [18] | [7]
